VP16 counter = VP16 counterscreen qHTS for inhibitors of ROR gamma transcriptional activity; Potency, µM (highest dose often 53.6 µM), for the others: at the highest dose activity, negative = inhibition, hits mostly inhibitors; Drosophila S2 Gal4-VP16 UAS-luciferase, luminescence, 20 h; AID 2546, 2010; hit rate 3.5% among 310,000;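 also: Gal4-VP16 expression switched on by copper sulfate through the metallothionein promoter; potency is read from the fitted curve at half-maximal effect; % is scaled to controls: 0 for no effect and ±100 for the full control effect; nearly all actives have a fitted effect of over 50% in size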
ELG1 repair inh = qHTS screen for small molecules that inhibit ELG1-dependent DNA repair in human embryonic kidney (HEK293T) cells expressing luciferase-tagged ELG1; hit rate 2.3% among 330,000; HEK293T ELG1-luciferase reporter, luminescence, 16 h; DNA damage induced by 5-fluorouridine; Potency, µM (series often up to 46.1 µM), inactives show at the top dose activity change, negative = inhibition, actives largely listed as inhibitors; also: potency is read from the fitted curve at half-maximal effect; % is scaled to controls: 0 for no effect and ±100 for the full control effect; nearly all actives have a fitted effect of over 55% in size
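Luminescence from the luciferase reporter, measured 30 min after ONE-Glo reagent at room temperature, was the read-out. Beforehand, 2,000 cells per well were exposed for 16 hr at 37 °C to 5-fluorouridine together with compound or vehicle.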
p53 reactivation = qHTS assay for re-activators of p53 using a Luc reporter; H1299 p53-A138V BP100-luciferase reporter, luminescence, 24 h; Potency, µM (titrated, usually from 92.2 µM), for the others: at the highest dose activity change, positive = activation, actives largely listed as activators; hit rate 0.063% among 320,000; also: potency is read from the fitted curve at half-maximal effect; % of control where 0% means no effect; nearly all actives have a fitted effect of over 45% in size
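H1299 (p53-null), stable ts p53-A138V + BP100-Luc; 1000 cells/well, Opti-MEM/10% FBS; cpd 4 pt, 1:5; 24 h, 37 deg C, 5% CO2; detection reagent 10 min RT; luminescence.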
Giardia kill = Small Molecules that selectively kill Giardia lamblia: qHTS; activity change, % at 7.66 µM, hits read low; Giardia lamblia trophozoite viability; hit rate 0.15% among 340,000; in the data active = activity change below about -80%; inconclusive = between about -30% and that limit;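 also: parasites exposed to compound for two days anaerobically before the ATP read; % is scaled to controls: 0 for no effect and ±100 for the full control effect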
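Luminescent ATP signal served as the viability read-out, measured 15-30 min after adding ATP detection reagent to trophozoites that had been incubated with compounds for 48 hrs at 37 deg C anaerobically at 100 cells/well.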
BRCA1 expr act = qHTS Assay to Identify Small Molecule Activators of BRCA1 Expression | hit rate 1.1% among 380,000 | AID 624202, 2012 | MCF7-BRCA1-FFLuc reporter, luminescence, 48 h; response scale: scaled: vehicle 0%, 10 µM genistein 100% | Potency, µM (highest dose often 46.1 µM), without a hit: top-dose activation, usual class: activators; also: potency is read from the fitted curve at half-maximal effect; nearly all actives have a fitted effect of over 80% in size
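Compounds are tested at multiple concentrations on MCF7 BRCA1-luciferase reporter cells seeded at 2000 per well; after 48 h, a single luminescence end-point is taken and curves fitted to the normalized data.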
RORg inh = qHTS for inhibitors of ROR gamma transcriptional activity. Nuclear receptor ROR-gamma (Mus musculus), P51450. Drosophila S2 Gal4-RORgamma UAS-luciferase reporter, 20 h. Potency, µM (series often up to 53.6 µM), for inactives: at the top dose activity change, negative = inhibition, usual class: inhibitors. hit rate 5.4% among 310,000. AID 2551, 2010; also: potency is read from the fitted curve at half-maximal effect; % is scaled to controls: 0 for no effect and ±100 for the full control effect; nearly all actives have a fitted effect of over 60% in size
Target sequence (P51450 whole entry, looked up, the tested form may be a part): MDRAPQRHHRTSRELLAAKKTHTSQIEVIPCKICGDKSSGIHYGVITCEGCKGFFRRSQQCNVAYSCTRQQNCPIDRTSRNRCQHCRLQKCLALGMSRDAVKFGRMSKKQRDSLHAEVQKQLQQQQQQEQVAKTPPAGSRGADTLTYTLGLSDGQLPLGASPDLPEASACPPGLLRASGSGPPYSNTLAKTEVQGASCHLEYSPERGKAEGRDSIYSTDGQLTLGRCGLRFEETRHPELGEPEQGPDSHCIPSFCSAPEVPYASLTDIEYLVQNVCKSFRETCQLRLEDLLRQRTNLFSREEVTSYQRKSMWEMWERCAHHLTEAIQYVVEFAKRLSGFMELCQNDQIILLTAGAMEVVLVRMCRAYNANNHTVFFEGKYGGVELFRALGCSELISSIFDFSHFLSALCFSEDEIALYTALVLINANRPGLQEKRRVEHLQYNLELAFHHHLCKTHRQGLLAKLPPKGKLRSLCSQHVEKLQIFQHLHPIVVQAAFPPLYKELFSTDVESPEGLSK
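Drosophila S2 cells stably expressing Gal4-DBD/mouse RORγ fusion under metallothionein promoter plus UAS-luciferase; compound 1 h, then 700 uM CuSO4 induction for 20 h at ambient temperature; inhibition read as reduced luminescence.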
Numbers without * were called inactive; [ ] = another dose, or the depositor's remark. The list is not random: actives were taken first. Their share in the collection is about 7.6%. Unless noted, calls follow the shape of the dose curve; as a rule, active = well fitted curve in the direction sought with a large enough effect; inconclusive = small, poorly fitted or top-dose-only effect, or another doubt; inactive = no such curve, though single readings can be large; an effect the other way counts as inactive or inconclusive.

Screening COc1ccc(NS(=O)(=O)c2ccc3nc(COc4ccc5ccccc5c4)[nH]c3c2)cc1 returned VP16 counter -17.6%, ELG1 repair inh 23.1µM*, p53 reactivation -23.1%, Giardia kill 2.3, BRCA1 expr act -57.1% and RORg inh -13.0%.
Screening Cc1nnc(SCC(=O)Nc2nc3ccccc3s2)n(N)c1=O returned VP16 counter 6.5%, ELG1 repair inh inconclusive, p53 reactivation 2.5%, Giardia kill -10.9, BRCA1 expr act -6.9% and RORg inh 13.6%.
O=C(N/N=C/c1cc([N+](=O)[O-])ccc1O)C(O)(c1ccccc1)c1ccccc1 was read as VP16 counter 0.891µM*, ELG1 repair inh -6.8%, p53 reactivation 29.1%, Giardia kill 13.0, BRCA1 expr act -65.5% and RORg inh 0.891µM*.
Nc1ccc2nc3c(=O)n(C4CCCCC4)c(=O)[nH]c3nc2c1 was read as VP16 counter inconclusive, ELG1 repair inh inconclusive, p53 reactivation 12.0%, Giardia kill 15.6, BRCA1 expr act 7.08µM* and RORg inh 13.5%.
Screening Cc1cc(NC(=O)Nc2cccc(Cl)c2)n(-c2ccccn2)n1 returned VP16 counter -7.6%, ELG1 repair inh 16.4µM*, p53 reactivation -2.0%, Giardia kill -15.8, BRCA1 expr act -42.1% and RORg inh -1.0%.
CCC(C)C(N)C(=O)NC(CC(N)=O)C(=O)NC(CC(C)C)C(=O)NC(CCCCN)C(=O)NC(C)C(=O)NC(CC(C)C)C(=O)NC(C)C(=O)NC(C)C(=O)NC(CC(C)C)C(=O)NC(C)C(=O)NC(CCCCN)C(=O)NC(CCCCN)C(=O)NC(C(=O)NC(CC(C)C)C(N)=O)C(C)CC (stereo not drawn) was read as VP16 counter 17.8µM* and RORg inh inconclusive.
For O=C(NCc1ccncc1)NC1CCCCC1 the results were VP16 counter -1.6%, ELG1 repair inh 8.1%, p53 reactivation -0.5%, Giardia kill -9.9, BRCA1 expr act 16.1% and RORg inh 7.7%.
Screening O=C(Nc1ccccc1)c1cc2ccccc2c(=O)s1 returned VP16 counter 0.6%, ELG1 repair inh inconclusive, p53 reactivation inconclusive, Giardia kill 11.7, BRCA1 expr act 27.4% and RORg inh 18.5%.
For O=C(CCSCc1ccccc1)Nc1ccc2c(c1)OCCO2 the results were VP16 counter 6.1%, ELG1 repair inh inconclusive, p53 reactivation 11.7%, Giardia kill -16.2, BRCA1 expr act 36.8% and RORg inh 31.9%.
`C/C(=C\c1ccc(Br)cc1)C(=O)c1c(C)cc(C)[nH]c1=O` gave VP16 counter 0.0%, ELG1 repair inh 14.6µM*, p53 reactivation 6.2%, Giardia kill -9.6, BRCA1 expr act -11.4% and RORg inh inconclusive.
`CC(C)CCn1c(=O)c2ccccc2n2c(=S)[nH]nc12` gave VP16 counter 12.6µM*, ELG1 repair inh -1.4%, p53 reactivation -5.5%, Giardia kill -0.8, BRCA1 expr act -16.2% and RORg inh 3.98µM*.
CN1CCS/C1=C/C=C1\SC(=S)N(CC(=O)O)C1=O was read as VP16 counter -9.4%, ELG1 repair inh 13.5%, p53 reactivation 2.2%, Giardia kill 2.2, BRCA1 expr act 3.4% and RORg inh -15.3%.
For CCCCNC(=O)c1onc(CSc2cccc(Cl)c2)c1C(=O)O the results were VP16 counter 0.1%, ELG1 repair inh -2.2%, p53 reactivation -3.5%, Giardia kill 31.4, BRCA1 expr act -21.4% and RORg inh 15.6%.
For Cc1nnc(SC2CC(=O)N(c3ccccc3)C2=O)s1 (stereo not drawn) the results were VP16 counter 1µM*, ELG1 repair inh 0.5%, p53 reactivation -26.8%, Giardia kill 2.5, BRCA1 expr act -14.9% and RORg inh 1.12µM*.
`CCC(Sc1nc2ccccc2o1)C(=O)Nc1nnc(C)s1` (stereo not drawn) gave VP16 counter inconclusive, ELG1 repair inh -4.7%, p53 reactivation -8.5%, Giardia kill 14.1, BRCA1 expr act 24.6% and RORg inh 12.6µM*.
Fc1ccc(C2NC(=S)NC3=C2N2CCC3CC2)cc1 (stereo not drawn) was read as VP16 counter -25.7%, ELG1 repair inh -9.7%, p53 reactivation -2.7%, Giardia kill -6.0, BRCA1 expr act 16.0% and RORg inh -27.9%.
For CCOc1cc(/C=N/Nc2nnc(C)n2N)ccc1OC(C)=O the results were VP16 counter inconclusive, ELG1 repair inh inconclusive, p53 reactivation -14.2%, Giardia kill -6.7, BRCA1 expr act -36.3% and RORg inh 11.2µM*.
`O=C(CN1CCN(S(=O)(=O)c2ccccc2F)CC1)Nc1ccccc1C(=O)c1ccccc1` gave VP16 counter -2.1%, ELG1 repair inh 11.6µM*, p53 reactivation 9.9%, Giardia kill -1.5, BRCA1 expr act -65.7% and RORg inh 6.4%.
For O=C(NCCn1cc(SCC(=O)N2CCOCC2)c2ccccc21)c1ccccc1 the results were VP16 counter -2.0%, ELG1 repair inh 7.2%, p53 reactivation -1.7%, Giardia kill -5.8, BRCA1 expr act 44.9% and RORg inh inconclusive.
`COc1ccc(Cn2c(SCc3ccccc3C)nc3cc(OC)c(OC)cc3c2=N)cc1` gave VP16 counter 22.4µM*, ELG1 repair inh inconclusive, p53 reactivation -26.3% and RORg inh inconclusive.
CCN1CCN(c2ccc(NC(=O)c3ccccc3F)cc2Cl)CC1 was read as VP16 counter 17.5%[10 µM], ELG1 repair inh inconclusive, p53 reactivation 17.9%, Giardia kill 17.5, BRCA1 expr act 7.08µM* and RORg inh 4.4%.
For COCCN(CCOC)S(=O)(=O)c1ccc(C(=O)Nc2nnc(C)o2)cc1 the results were VP16 counter inconclusive, ELG1 repair inh inconclusive, p53 reactivation 3.8%, Giardia kill 0.1, BRCA1 expr act -4.8% and RORg inh 10µM*.
For O=C(NC(c1ccc(Cl)cc1)c1ccsc1)C1CCN(Cc2cccc(C(F)(F)F)c2)CC1 (stereo not drawn) the results were BRCA1 expr act -38.5%.
CC[C@H](C)[C@@H]1NC(=O)[C@H]([C@@H](C)CC)NC(=O)[C@@H](CC(C)C)NC(=O)[C@H](Cc2ccccc2)NC(=O)[C@H](Cc2ccccc2)NC(=O)[C@@H]2CCCN2C(=O)[C@@H]2CCCN2C(=O)[C@H](C(C)C)NC(=O)[C@H](CC(C)C)NC1=O was read as ELG1 repair inh inconclusive, p53 reactivation 3.6%, Giardia kill 7.7 and BRCA1 expr act -57.9%.
`Cc1cccc(CNC(=O)C2CCC(=O)N(CC3CCCCC3)C2)c1` (stereo not drawn) gave BRCA1 expr act -10.5%.
For Cc1sc(NC(=O)c2cccc(N3C(=O)CCC3=O)c2)nc1-c1ccccc1 the results were ELG1 repair inh 2.5%, p53 reactivation 0.7%, Giardia kill -12.2 and BRCA1 expr act 2.0%.
Cc1nc(NCC2CCCO2)c2nnn(Cc3ccccc3)c2n1 (stereo not drawn) was read as VP16 counter -15.9%, ELG1 repair inh -21.2%, p53 reactivation -0.1%, Giardia kill -0.7, BRCA1 expr act -3.9% and RORg inh inconclusive.
